Inconclusive results are not listed. The source made the active and inactive calls. Unless noted, calls follow the shape of the dose curve; as a rule, active = well fitted curve in the direction sought with a large enough effect in the repeat runs; inconclusive = weak or mixed curves; inactive = no such curve, though single readings can be large; an effect the other way counts as inactive or inconclusive.
What was measured:
[1] = molecular target: Thyrotropin receptor (Homo sapiens) (UniProt P16473); assay: qHTS assay to identify small molecule agonists of the thyroid stimulating hormone receptor (TSHR) signaling pathway (AID 1224843; calls by dose curve; also: nearly all actives have a fitted effect of over 45% in size)
Summary of the method: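 Cell line HEK293 with TSHR; density 800/well. Exposure 30 min RT. Readout HTRF cAMP (cAMP-d2/anti-cAMP-cryptate), 1 h RT before reading.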

[2] = qHTS assay to identify small molecule agonists of H2AX (AID 1224845; active = well fitted activation curve with a large enough effect in the signal ratio in the repeat runs, not every such curve was filed as active; the % refers to the signal ratio)
Summary of the method: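 Wild-type CHO-K1 cells plated overnight, then exposed 3 hr at 37C to compounds at 15 concentrations (0.76% DMSO). Lysed, then HTRF anti-pH2AX(S139)-cryptate/anti-H2AX-d2 detection after 24 hr at room temperature; emissions 665 and 620 nm.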

[3] = qHTS assay to identify small molecule agonists of the hypoxia (HIF-1) signaling pathway (AID 1224846; active = well fitted activation curve with a large enough effect in the signal ratio in the repeat runs, not every such curve was filed as active; the % refers to the signal ratio)
Summary of the method: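 HRE-bla ME-180 cells (beta-lactamase reporter under hypoxia response element) were plated at 2,000 cells/well in medium with 0.5% dialyzed FBS, rested 5 hrs, then given compounds in DMSO for 17 hrs at 37C, 5% CO2. Reporter induction was read with CCF4-AM FRET substrate.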

[4] = qHTS assay to identify small molecule agonists of the estrogen related receptor (ERR) signaling pathway from Tox21 library (AID 1224849; calls by dose curve; also: nearly all actives have a fitted effect of over 15% in size); conditions: ERR reporter cell line, ONE-Glo luciferase, 18 h; at 92.4 µM (top of the series) unless noted
Summary of the method: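 ERR reporter cell line (NTP) seeded, rested 6 h at 37 C/5% CO2, then pinned with Tox21 compounds in DMSO. After 18 h at 37 C, ONE-Glo luciferase luminescence was read following 30 min at room temperature.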

[5] = qHTS RealTime-Glo MT Cell Viability Assay in HepG2 cells - 24 hour (AID 1224867); also: nearly all actives have a fitted effect of over 50% in size
Summary of the method: (§1)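 Tox21 10K library screened in qHTS format on HepG2 cells carrying RealTime-Glo reagents. Compounds were added after a 5 h preincubation, and the luminescent signal from continuous culture was measured repeatedly during 40 h treatment.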

[6] = qHTS RealTime-Glo MT Cell Viability Assay in HEK293 cells - 32 hour (AID 1224868); also: top concentration of the series differs between compounds; nearly all actives have a fitted effect of over 50% in size
Summary of the method: (§2)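 Luminescence generated by NanoLuc from substrate produced by living HEK293 cells served as the viability signal. Each value reflects the reading at its stated time point during continuous 40 h compound exposure at 37 C.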

[7] = A CellTox Green Cytotoxicity Assay to monitor cytotoxicity in HEK293 cells - 0 hour (AID 1224869); also: nearly all actives have a fitted effect of over 50% in size
Summary of the method: (§3)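 HEK293 cells premixed with CellTox Green dye were seeded at 600 cells/well and left 5 h at 37 C/5% CO2 before pin transfer of 23 nL compound in DMSO. Fluorescence from dye bound to dead-cell DNA was read during 40 h treatment.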

[8] = qHTS RealTime-Glo MT Cell Viability Assay in HepG2 cells - 40 hour (AID 1224870); also: nearly all actives have a fitted effect of over 50% in size
Summary of the method: (§4)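 HepG2 cells mixed with RealTime-Glo MT reagents (NanoLuc plus cell-permeant prosubstrate) were seeded at 600 cells/well, incubated 5 h at 37 C/5% CO2, then pinned with compounds in DMSO; nonlytic luminescence tracked viability during 40 h treatment.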

[9] = A CellTox Green Cytotoxicity Assay to monitor cytotoxicity in HEK293 cells - 40 hour (AID 1224871); also: nearly all actives have a fitted effect of over 45% in size
Summary of the method: as §3

[10] = qHTS RealTime-Glo MT Cell Viability Assay in HEK293 cells - 16 hour (AID 1224872)
Summary of the method: as §2

[11] = qHTS RealTime-Glo MT Cell Viability Assay in HepG2 cells - 8 hour (AID 1224873); also: nearly all actives have a fitted effect of over 55% in size
Summary of the method: as §4

[12] = qHTS RealTime-Glo MT Cell Viability Assay in HEK293 cells - 40 hour (AID 1224874); conditions: RealTime-Glo luminescence; max response: active compounds read low; also: nearly all actives have a fitted effect of over 50% in size
Summary of the method: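 HEK293 cells mixed with RealTime-Glo reagents (NanoLuc plus cell-permeant prosubstrate) at 600 cells/well, preincubated 5 h at 37 C/5% CO2, then given 23 nL compound in DMSO. Nonlytic luminescence from viable cells was read at 0, 8, 16, 24, 32 and 40 h.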

[13] = A CellTox Green Cytotoxicity Assay to monitor cytotoxicity in HEK293 cells - 24 hour (AID 1224875); also: nearly all actives have a fitted effect of over 45% in size
Summary of the method: as §3

[14] = A CellTox Green Cytotoxicity Assay to monitor cytotoxicity in HepG2 cells - 16 hour (AID 1224876); also: nearly all actives have a fitted effect of over 45% in size
Summary of the method: (§5)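 HepG2 cells were seeded together with the CellTox Green dye at 600 cells/well, left 5 h at 37 C/5% CO2, then given compounds in DMSO. Fluorescence from dye bound to dead-cell DNA was read repeatedly over 40 h of treatment at 37 C.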

[15] = qHTS RealTime-Glo MT Cell Viability Assay in HepG2 cells - 32 hour (AID 1224877); also: nearly all actives have a fitted effect of over 55% in size
Summary of the method: as §1

[16] = A CellTox Green Cytotoxicity Assay to monitor cytotoxicity in HepG2 cells - 24 hour (AID 1224878); also: nearly all actives have a fitted effect of over 45% in size
Summary of the method: as §5

[17] = A CellTox Green Cytotoxicity Assay to monitor cytotoxicity in HepG2 cells - 40 hour (AID 1224879); also: nearly all actives have a fitted effect of over 40% in size
Summary of the method: as §5

[18] = qHTS assay to identify small molecule agonists of the hypoxia (HIF-1) signaling pathway - cell viability counter screen (AID 1224844; calls by dose curve; also: nearly all actives have a fitted effect of over 50% in size)
Summary of the method: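 HRE-bla ME-180 cells in medium with 0.5% dialyzed FBS were preincubated 5 hrs at 37C, exposed to compounds for 17 hrs, then viability was read as CellTiter-Glo luminescence after 30 min at room temperature, in the reporter wells.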

[19] = qHTS assay to identify small molecule agonists of H2AX - cell viability counter screen (AID 1224847; calls by dose curve; also: top concentration of the series differs between compounds; nearly all actives have a fitted effect of over 30% in size)
Summary of the method: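 CHO-K1 cells plated overnight at 37C, then exposed 3 h at 37C to compounds at 15 concentrations (0.76% DMSO final). Viability by CellTiter-Glo luminescence after 30 min at room temperature.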

[20] = qHTS assay to identify small molecule antagonists of the estrogen related receptor (ERR) signaling pathway from Tox21 library (AID 1224848); also: nearly all actives have a fitted effect of over 50% in size
Summary of the method: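 Screening used an ERR reporter line supplied by NTP, exposed for 18 h at 37 C to library compounds delivered in DMSO. Signal was luciferase luminescence developed with ONE-Glo at room temperature for 30 min.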
% is scaled to controls: 0 for no effect and ±100 for the full control effect.

Sequence of Thyrotropin receptor (Homo sapiens) (P16473 whole entry, looked up): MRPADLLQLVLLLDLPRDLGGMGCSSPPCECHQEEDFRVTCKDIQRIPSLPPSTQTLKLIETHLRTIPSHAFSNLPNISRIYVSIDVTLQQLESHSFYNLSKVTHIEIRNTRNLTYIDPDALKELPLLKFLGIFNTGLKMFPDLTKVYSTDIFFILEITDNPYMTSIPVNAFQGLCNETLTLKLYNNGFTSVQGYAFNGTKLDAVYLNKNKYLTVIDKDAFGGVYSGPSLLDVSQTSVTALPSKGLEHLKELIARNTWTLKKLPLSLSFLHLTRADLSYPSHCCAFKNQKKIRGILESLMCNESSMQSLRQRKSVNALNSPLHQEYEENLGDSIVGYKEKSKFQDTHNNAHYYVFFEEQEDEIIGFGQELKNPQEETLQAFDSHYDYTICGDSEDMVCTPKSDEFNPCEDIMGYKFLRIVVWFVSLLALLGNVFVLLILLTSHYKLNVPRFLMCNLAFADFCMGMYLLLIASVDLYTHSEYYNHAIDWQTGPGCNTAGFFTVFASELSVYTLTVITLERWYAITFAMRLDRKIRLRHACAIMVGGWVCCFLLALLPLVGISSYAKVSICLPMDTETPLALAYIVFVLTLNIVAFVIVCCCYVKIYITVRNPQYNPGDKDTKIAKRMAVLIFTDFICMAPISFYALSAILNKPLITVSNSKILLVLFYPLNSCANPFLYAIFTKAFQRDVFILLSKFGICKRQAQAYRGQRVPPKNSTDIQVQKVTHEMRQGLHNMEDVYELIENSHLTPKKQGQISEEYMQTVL

CCOC(=O)CS
inactive: Potency [1] | Potency [2] | outcome [3] | activity change, positive = activation [4] -14.3% | Potency [5] | Potency [6] | Potency [7] | Potency [8] | Potency [9] | Potency [10] | outcome [11] | max response [12] -5.88% | Potency [13] | Potency [14] | Potency [15] | Potency [16] | Potency [17]

CCCCCCCCOC(=O)CCCCCCCCC(=O)OCCCCCCCC
inactive: Potency [18] | Potency [2] | outcome [3] | Potency [19] | Potency [20] | activity change, positive = activation [4] 3.45% | Potency [5] | Potency [6] | Potency [7] | Potency [8] | Potency [9] | Potency [10] | outcome [11] | max response [12] 6.02% | Potency [13] | Potency [14] | Potency [15] | Potency [17]

CCCCNCCCC
inactive: Potency [18] | Potency [2] | outcome [3] | Potency [19] | Potency [20] | activity change, positive = activation [4] 0.877% | Potency [5] | Potency [6] | Potency [7] | Potency [8] | Potency [9] | Potency [10] | outcome [11] | max response [12] 1.62% | Potency [13] | Potency [14] | Potency [15] | Potency [17]

C=CCCC=C
inactive: Potency [1] | outcome [3] | Potency [19] | Potency [20] | activity change, positive = activation [4] 2.68% | Potency [5] | Potency [6] | Potency [7] | Potency [8] | Potency [9] | Potency [10] | outcome [11] | max response [12] 4.67% | Potency [13] | Potency [14] | Potency [15] | Potency [16] | Potency [17]

Cc1onc(-c2ccccc2)c1C(=O)Cl
inactive: Potency [1] | Potency [18] | Potency [2] | Potency [19] | Potency [5] | Potency [6] | Potency [7] | Potency [8] | Potency [9] | Potency [10] | outcome [11] | max response [12] 5.64% | Potency [13] | Potency [15]

O=C(O[C@@H](C(=O)O)[C@@H](OC(=O)c1ccccc1)C(=O)O)c1ccccc1
inactive: Potency [18] | Potency [2] | outcome [3] | Potency [19] | Potency [20] | activity change, positive = activation [4] -13.3% | Potency [5] | Potency [6] | Potency [7] | Potency [8] | Potency [9] | Potency [10] | outcome [11] | Potency [13] | Potency [14] | Potency [15] | Potency [16] | Potency [17]

CC1=NN(c2cc(Cl)c(S(=O)(=O)O)cc2Cl)C(=O)C1N=Nc1ccc(S(=O)(=O)O)cc1 (centres undefined)
inactive: Potency [1] | Potency [18] | outcome [3] | Potency [19] | Potency [5] | Potency [6] | Potency [7] | Potency [8] | Potency [9] | Potency [10] | max response [12] 4.23% | Potency [13] | Potency [15]

Cc1ccc(C(C)C)cc1O
inactive: Potency [18] | Potency [2] | outcome [3] | Potency [19] | Potency [5] | Potency [6] | Potency [7] | Potency [8] | Potency [10] | outcome [11] | max response [12] -12% | Potency [13] | Potency [15]
